EPAC1 antag – qHTS for Antagonist of cAMP-regulated guanine nucleotide exchange factor 3 (EPAC1): primary screen. Rap guanine nucleotide exchange factor 3 (Homo sapiens), O95398. EPAC1 GEF assay, Rap1b-BODIPY-GDP exchange fluorescence. Potency, µM (top dose mostly 115 µM), for the others: at the highest dose activity change, negative = inhibition, hits mostly inhibitors. actives 0.14% (n = 360,000). AID 720709, 2013;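 further: plate controls were vehicle for no effect and positive control for full effect; nearly all actives have a fitted effect of over 50% in size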
BRCA1 expr act – qHTS Assay to Identify Small Molecule Activators of BRCA1 Expression; MCF7-BRCA1-FFLuc reporter, luminescence, 48 h; response scale: scaled: vehicle 0%, 10 µM genistein 100%; Potency, µM (doses to about 46.1 µM), for the others: at the top dose activation, most hits filed as activators; actives 1.1% (n = 380,000); AID 624202, 2012; further: nearly all actives have a fitted effect of over 80% in size
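Quantitative HTS in MCF7 cells stably reporting BRCA1 expression via firefly luciferase. Compound treatment lasts 48 h at 37 °C in phenol-red free MEM. Activation is expressed relative to genistein at 10 microM and DMSO.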
EPAC2 ag – qHTS for Agonist of cAMP-regulated guanine nucleotide exchange factor 4 (EPAC2): primary screen; AID 720711, 2013; Rap guanine nucleotide exchange factor 4 (Homo sapiens), Q8WZA2; Potency, µM (doses to about 154 µM), inactives show top-dose activation, most hits filed as activators; EPAC2 activation, biochemical qHTS; response scale: 100% = 6.5 mM cAMP response; actives 0.079% (n = 360,000); further: nearly all actives have a fitted effect of over 50% in size
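In this primary screen, activation is scored as increased exchange of BODIPY-GDP from Rap1B by 100 nM EPAC2, with 50 uM GDP as competitor. Signal is normalized to the 6.5 mM cAMP agonist control.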
RGS4 inh – Inhibitors of Regulator of G Protein Signaling (RGS) 4: qHTS; actives 0.039% (n = 390,000); Potency, µM (series often up to 114 µM), for inactives: at the top dose activity change, negative = inhibition, hits mostly inhibitors; Transcreener GDP fluorescence polarization, RGS4-accelerated GTP hydrolysis; Regulator of G-protein signaling 4 (Homo sapiens), P49798; AID 504845, 2011; further: on the % scale 0 is the no-effect control and ±100 the full control effect; nearly all actives have a fitted effect of over 75% in size
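MLSMR compounds (23 nl, pin-transferred) preincubated 10 min at room temperature with a 500nM (2x) first reagent, then RGS4 at 900nM (2x) plus Transcreener GDP mix added; fluorescence polarization (620/688 nm) read before and after 90 min at 30 °C.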
EPAC2 antag – qHTS for Antagonist of cAMP-regulated guanine nucleotide exchange factor 2 (EPAC2): primary screen. Rap guanine nucleotide exchange factor 4 (Homo sapiens), Q8WZA2. EPAC2 GEF exchange of Rap1B-BODIPY-GDP, fluorescence. Potency, µM (titrated, usually from 114 µM), inactives show at the top dose activity, negative = inhibition, actives largely listed as inhibitors. actives 0.18% (n = 360,000). AID 720708, 2013; further: on the % scale 0 is the no-effect control and ±100 the full control effect; nearly all actives have a fitted effect of over 45% in size
EPAC1 ag – qHTS for Agonist of cAMP-regulated guanine nucleotide exchange factor 3 (EPAC1): primary screen; actives 0.073% (n = 360,000); AID 720707, 2013; EPAC1 agonist qHTS, biochemical assay; response scale: 100% = response to 6.5 mM cAMP; Potency, µM (highest dose often 154 µM), for the others: at the highest dose activation, usual class: activators; Rap guanine nucleotide exchange factor 3 (Homo sapiens), O95398; further: nearly all actives have a fitted effect of over 60% in size
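Normalized to 6.5 mM cAMP, activity reflects EPAC1-catalysed release of BODIPY-GDP from Rap1B, followed kinetically over 30 min at 480 nm excitation, 540 nm emission. Reaction contained 100 nM EPAC1, 250 nM Rap1B-BODIPY-GDP, 50 uM GDP.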
* hit, by the source's call; [ ] = another dose, or the depositor's remark. Shown are actives, neighbours in structure and some others; about 1.3% of the full set was active somewhere. The call rests on the fitted dose curve; in most records, active means well fitted curve in the direction sought with a large enough effect; inconclusive means small, poorly fitted or top-dose-only effect, or another doubt; inactive means no such curve, though single readings can be large; an effect the other way counts as inactive or inconclusive. Potency means the concentration at half of the fitted maximal effect.

What do the screens show for `N#CCCN(C(=O)Nc1ccccc1)c1ccccc1`?
EPAC1 antag: 1.0%; BRCA1 expr act: -6.5%; EPAC2 ag: -2.7%; RGS4 inh: 19.7%; EPAC2 antag: 7.1%; EPAC1 ag: 1.1%

Results for O=C(c1ccco1)N1CCN(Cc2ccccc2Br)CC1 ?
EPAC1 antag: -4.0%; BRCA1 expr act: 15.8µM*; EPAC2 ag: 11.4%; RGS4 inh: 21.5%; EPAC2 antag: 2.7%; EPAC1 ag: 15.1%

How did COc1ccc2c(c1OC)C(=O)N1c3ccccc3SC21 (configuration not stated) do in these assays?
EPAC1 antag: -3.7%; BRCA1 expr act: 5.01µM*; EPAC2 ag: -9.0%; RGS4 inh: -50.3%; EPAC2 antag: 9.4%; EPAC1 ag: -1.8%

Results for O=C(N/N=C\c1c(O)ccc2ccccc12)c1ccc(S(=O)(=O)N2CCCCC2)cc1 ?
EPAC1 antag: -22.5%; BRCA1 expr act: -80.8%; EPAC2 ag: 100µM*; RGS4 inh: -12.8%; EPAC2 antag: 27.9%; EPAC1 ag: 0.9%

Results for CCOC(=O)/C(C#N)=C\C=C1C=CN(C)C=C1 ?
EPAC1 antag: -10.0%; BRCA1 expr act: 3.98µM*; EPAC2 ag: 26.6%; RGS4 inh: 7.8%; EPAC2 antag: 0.9%; EPAC1 ag: 25.6%

Results for C/C(=N/NS(=O)(=O)c1ccc(C)cc1)c1c(O)c2ccccc2oc1=O ?
EPAC1 antag: -1.1%; BRCA1 expr act: -21.8%; EPAC2 ag: -3.5%; RGS4 inh: -3.8%; EPAC2 antag: -14.0%; EPAC1 ag: 4.9%

Results for Cc1ccc2c(c1)COc1c3ccc(C(=O)N[C@@H](CO)C(C)C)cc3nn1-2 ?
EPAC1 antag: -11.3%; BRCA1 expr act: 6.31µM*; EPAC2 ag: -4.7%; RGS4 inh: 15.0%; EPAC2 antag: 4.1%; EPAC1 ag: -19.1%

What do the screens show for `CC(=O)Nc1ccc(NC(=O)Nc2cccc3ccccc23)cc1`?
EPAC1 antag: -10.9%; BRCA1 expr act: 6.2%; EPAC2 ag: 7.5%; RGS4 inh: 5.8%; EPAC2 antag: 10.1%; EPAC1 ag: 0.9%

Results for COc1ccc(Cl)cc1NC(=O)C(C)N(C)Cc1ccc(C(F)(F)F)cc1 (configuration not stated) ?
EPAC1 antag: inconclusive; BRCA1 expr act: -39.3%; EPAC2 ag: 8.1%; RGS4 inh: 27.8%; EPAC2 antag: -17.4%; EPAC1 ag: -1.8%

How did CC(=O)c1sc(NC(=O)c2ccc(Cl)cc2)nc1C do in these assays?
EPAC1 antag: 8.6%; BRCA1 expr act: 3.16µM*; EPAC2 ag: 15.5%; RGS4 inh: -39.4%; EPAC2 antag: 8.3%; EPAC1 ag: 9.1%

What do the screens show for `COc1ccccc1CC(=O)Nc1ccc2c(c1)OC1(CCCC1)O2`?
EPAC1 antag: -9.4%; BRCA1 expr act: 52.6%; EPAC2 ag: 2.3%; RGS4 inh: 1.9%; EPAC2 antag: -11.3%; EPAC1 ag: 8.5%

What do the screens show for `COCCCNC(=O)C1CCN(C(=O)c2oc3cc4sc(N(C)C)nc4cc3c2C)CC1`?
EPAC1 antag: 13.4%; BRCA1 expr act: 11.2µM*; EPAC2 ag: -5.3%; RGS4 inh: 15.9%; EPAC2 antag: 5.4%; EPAC1 ag: 3.1%

Results for O=c1c(O)cccc2cc(O)c(O)c(O)c12 ?
EPAC1 antag: 12.6µM*; BRCA1 expr act: -55.7%; EPAC2 ag: -2.9%; RGS4 inh: inconclusive; EPAC2 antag: 1.4%; EPAC1 ag: 1.6%

Results for COc1cccc(OCCSc2nc(N)cc(N)n2)c1 ?
EPAC1 antag: -7.2%; BRCA1 expr act: 75.2%; EPAC2 ag: -1.6%; RGS4 inh: -38.2%; EPAC2 antag: -4.4%; EPAC1 ag: 3.3%

How did O=C(COC(=O)c1ccc2ncsc2c1)NC(=O)c1ccccc1 do in these assays?
EPAC1 antag: -2.2%; BRCA1 expr act: 22.4%; EPAC2 ag: 2.3%; RGS4 inh: -20.2%; EPAC2 antag: 3.4%; EPAC1 ag: 1.1%

How did COc1cccc(C(=O)NCCSc2ccc(C)cc2)c1 do in these assays?
EPAC1 antag: -10.3%; BRCA1 expr act: 14.1%; EPAC2 ag: 12.3%; RGS4 inh: -11.1%; EPAC2 antag: -8.5%; EPAC1 ag: -10.1%

How did Cc1ccc(-c2ccc(CCC(=O)O)n2-c2ccc(O)cc2)cc1 do in these assays?
EPAC1 antag: -19.5%; BRCA1 expr act: -1.8%; EPAC2 ag: 11.3%; RGS4 inh: inconclusive; EPAC2 antag: -10.9%; EPAC1 ag: 4.0%

Results for O=C(O)c1ccc(N/N=C/c2ccc(-c3ccccc3Cl)o2)cc1 ?
EPAC1 antag: -0.4%; BRCA1 expr act: inconclusive; EPAC2 ag: -4.6%; RGS4 inh: -33.2%; EPAC2 antag: 39.8µM*; EPAC1 ag: 4.4%

Results for O=C(O)COc1ccc(NC(=O)C(c2ccccc2)c2ccccc2)cc1 ?
EPAC1 antag: -2.7%; BRCA1 expr act: -1.4%; EPAC2 ag: 4.6%; RGS4 inh: 6.9%; EPAC2 antag: 20µM*; EPAC1 ag: 3.6%

How did CC1=C(C(=O)OCc2ccccc2)C(c2ccc(C(C)(C)C)cc2)NC(=O)N1CCCCCC(=O)O (configuration not stated) do in these assays?
EPAC1 antag: -15.6%; BRCA1 expr act: -0.6%; EPAC2 ag: -10.3%; RGS4 inh: -6.8%; EPAC2 antag: 15.8µM*; EPAC1 ag: -6.0%

Results for CC1(Cc2cccc(F)c2)C(=O)Nc2ccc(-c3cccnc3)cc21 (configuration not stated) ?
EPAC1 antag: -8.2%; BRCA1 expr act: 0.0%; EPAC2 ag: 4.9%; EPAC2 antag: inconclusive; EPAC1 ag: -17.9%

What do the screens show for `Cc1cc(N=NC(=O)c2ccccc2O)c2ccccc2c1O`?
EPAC1 antag: -13.5%; BRCA1 expr act: 5.62µM*; EPAC2 ag: -1.8%; RGS4 inh: -0.1%[11.4 µM]; EPAC2 antag: -23.3%; EPAC1 ag: -0.8%

What do the screens show for `CC1CCc2c(C(=O)Nc3nccs3)csc2C1` (configuration not stated)?
EPAC1 antag: 9.8%; BRCA1 expr act: 12.6µM*; EPAC2 ag: -5.4%; RGS4 inh: -14.6%; EPAC2 antag: 15.2%; EPAC1 ag: -0.1%

Results for Cc1cc(C)nc(NC(=O)/C=C/c2ccc(Cl)cc2Cl)c1 ?
EPAC1 antag: -3.8%; BRCA1 expr act: 6.31µM*; EPAC2 ag: 0.5%; RGS4 inh: 11.7%; EPAC2 antag: 2.0%; EPAC1 ag: 2.2%

Bioassay records as filed in PubChem.
